Reference: PubChem BioAssay (NCATS)
Results filed as inconclusive are left out. Entries that show only a call come without a potency. The source made the active and inactive calls. Calls come from the whole dose curve; as a rule, active = well fitted curve in the direction sought with a large enough effect; inconclusive = small, poorly fitted or top-dose-only effect, or another doubt; inactive = no such curve, though single readings can be large; an effect the other way counts as inactive or inconclusive.

Columns and labels:
[1] = SW1088 Cancer Cell Toxicity qHTS against the NCATS CANVASS Library (AID 1347350); note: nearly all actives have a fitted effect of over 75% in size; note: potency is the fitted concentration of half-maximal effect
Procedure, shortened: (§1)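 Following a 4 h pre-incubation of 1000 seeded cells, compounds were pinned in an 11-pnt dilution series and left for 72 h; viability then came from CellTiter-Glo.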

[2] = UWB1.289-WTBRCA1 Cancer Cell Toxicity qHTS against the NCATS CANVASS Library (AID 1347354)
Procedure, shortened: (§2)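 1000 cells/well, 4 h pre-incubation 37 °C/5% CO2; 11-pnt titration; 72 h; CellTiter-Glo 15 min RT, luminescence.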

[3] = tested on: NAD(P)H diaphorase (Clostridium kluyveri); experiment: Diaphorse counterscreen qHTS: Assay Interference Panel against the NCATS CANVASS Library (AID 1347362)
Procedure, shortened: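 Counterscreen for coupling-enzyme interference: resorufin fluorescence from resazurin/NADH turnover, read after 5 min at room temperature. Compounds were tested over an 11-point series after 15 min dark preincubation with diaphorase in PBS-Tween.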

[4] = KB-8-5-11 Cancer Cell Toxicity qHTS against the NCATS CANVASS Library (AID 1347364); note: nearly all actives have a fitted effect of over 75% in size; note: potency is the fitted concentration of half-maximal effect
Procedure, shortened: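 CellTiter-Glo luminescence after 72 h exposure; 500 KB-8-5-11 cells/well, DMEM/10% FBS, 37C, 5% CO2; compounds in 11-pt qHTS. Follow-up confirmation included medium with 1uM tariquidar.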

[5] = SDT Cancer Cell Toxicity qHTS against the NCATS CANVASS Library (AID 1347365); note: nearly all actives have a fitted effect of over 60% in size; note: potency is the fitted concentration of half-maximal effect
Procedure, shortened: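 Luminescent ATP read-out (CellTiterGlo) after 72 hr compound exposure of dog glioma SDT cells, 500 per well. Eleven-point titrations; bortezomib titration run alongside as control.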

[6] = qHTS for ATAD5 Agonist screened against the NCATS CANVASS Library (AID 1347367);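 note: luciferase reporter driven by ATAD5 which rises upon DNA damage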
Procedure, shortened: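 Genotoxicity was scored as increased ATAD5-luciferase luminescence in HEK293T after 16hr of exposure, with cell viability measured by fluorescence beforehand in the same well.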

[7] = G06 Cancer Cell Toxicity qHTS against the NCATS CANVASS Library (AID 1347368); note: nearly all actives have a fitted effect of over 60% in size; note: potency is the fitted concentration of half-maximal effect
Procedure, shortened: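 ATP luminescence (CellTiterGlo) readout of cytotoxicity. Canine G06 glioma cells, 500/well, 72 hr incubation at 37C with compounds; bortezomib titration served as control.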

[8] = qHTS for ATAD5 Antagonist screened against the NCATS CANVASS Library (AID 1347370); note: nearly all actives have a fitted effect of over 65% in size; note: potency is the fitted concentration of half-maximal effect
Procedure, shortened: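 HEK293T-ATAD5 luc reporter, 2000 cells/well; 5hr attach; cpd + 10 uM 5-FUrd; 16hr 37C, 5% CO2. Readouts: CellTiter-Fluor fluorescence (1hr), then Amplite luciferase luminescence (30min RT).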

[9] = J3T Cancer Cell Toxicity qHTS against the NCATS CANVASS Library (AID 1347371); note: potency is the fitted concentration of half-maximal effect
Procedure, shortened: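 Dog glioma J3T, 500 cells/well; cpd 11-pt qHTS; 72 hr, 37C/5% CO2; CellTiterGlo ATP luminescence readout.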

[10] = target: Nuclear receptor subfamily 1 group I member 3 (Homo sapiens) (UniProt Q14994); experiment: qHTS for Constitutive Androstane Receptor (CAR) Antagonist screened against the NCATS CANVASS Library (AID 1347372); note: potency is the fitted concentration of half-maximal effect
Sequence of Nuclear receptor subfamily 1 group I member 3 (Homo sapiens) (Q14994 whole entry, looked up): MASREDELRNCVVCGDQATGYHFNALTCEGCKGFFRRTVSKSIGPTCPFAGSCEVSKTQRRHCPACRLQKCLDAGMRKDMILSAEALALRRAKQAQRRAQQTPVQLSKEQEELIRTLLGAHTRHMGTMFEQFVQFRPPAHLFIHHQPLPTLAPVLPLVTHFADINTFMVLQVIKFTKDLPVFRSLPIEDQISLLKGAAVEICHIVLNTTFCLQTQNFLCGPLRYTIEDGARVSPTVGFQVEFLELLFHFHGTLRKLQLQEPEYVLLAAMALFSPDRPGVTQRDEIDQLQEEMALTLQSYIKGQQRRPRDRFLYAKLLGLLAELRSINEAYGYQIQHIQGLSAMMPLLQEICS
Procedure, shortened: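 Antagonist mode: compound added alongside 50 nM CITCO to HepG2-hCAR-CYP2B6 reporter cells, 24hr at 37C. Viability by CellTiter-Fluor fluorescence, then CAR-driven luciferase by ONE-Glo luminescence.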

[11] = qHTS for Hypoxia signaling pathway (HIF-1) antagonists against the NCATS CANVASS Library (AID 1347374); note: nearly all actives have a fitted effect of over 60% in size; note: potency is the fitted concentration of half-maximal effect
Procedure, shortened: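 Beta-lactamase reporter under HRE control in ME-180 cells; CoCl2 stimulus (60 uM solution as added), compounds 11-pt qHTS, 17 h 37C. CCF4 dye 2 h RT, 460/530 nm emission. CellTiter-Glo viability in same wells.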

[12] = qHTS for H2AX Agonists against the NCATS CANVASS Library (AID 1347378);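 note: phospho-H2AX S139 level in CHO-K1 lysates by TR-FRET emission ratio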
Procedure, shortened: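 Signal is the 665/620 nm emission ratio from europium cryptate and d2 antibody pair, rising with S139-phosphorylated H2AX. CHO-K1 cells saw test agents for 3 hr at 37C; detection ran 24 hr at room temperature.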

[13] = qHTS for Inflammasome Signaling Inhibitors: IL-1-beta AlphaLISA screen against the NCATS CANVASS Library (AID 1347379);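 note: human THP-1 cells primed with LPS then triggered with ATP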;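 for potency: secreted IL-1B measured as AlphaLISA emission at 615 nm; potency is the fitted concentration of half-maximal effect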
Procedure, shortened: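 THP-1, 1 hr compound pre-incubation, then LPS 250 ng/mL + ATP 1.25 mM (final); 16 hr total with compound; IL-1B AlphaLISA, ex 680/em 615 nm; 11-point qHTS, up to 57.5 uM final.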

[14] = Secretion counterscreen for inhibitors of the SERCaMP assay screened against the NCATS CANVASS Library (AID 1347390);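 note: light from luciferase secreted into medium read as a measure of general secretion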; note: potency is the fitted concentration of half-maximal effect
Procedure, shortened: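 Natural products are titrated in an 11-point series up to 77 uM onto SH-SY5Y-GLuc STOP cells for 20 h. Secreted reporter activity is measured as coelenterazine-driven luminescence, with Brefeldin A on each plate.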

[15] = qHTS for inhibitors of ER calcium dysfunction: SERCaMP assay screened against the NCATS CANVASS Library (AID 1347393); note: nearly all actives have a fitted effect of over 40% in size; note: potency is the fitted concentration of half-maximal effect
Procedure, shortened: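 Thapsigargin-induced ER calcium depletion drives GLuc-SERCaMP secretion from SH-SY5Y cells; compounds given 16 h beforehand were scored by lowered coelenterazine luminescence after 4 h challenge.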

[16] = qHTS for inhibitors of Wild type Zika virus screened against the NCATS CANVASS Library (AID 1347396);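 note: ATP luminescence of surviving cells so rescue from viral cell killing; series mostly up to about 46 µM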
Procedure, shortened: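 Luminescent CellTiter Glo read-out of virus-induced cytotoxicity, 72 h post-infection, in Vero 766 cells. Compounds were tested at 11 concentrations; uninfected, vehicle-treated wells defined 100% inhibition.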

[17] = HEK-293 Cancer Cell Toxicity qHTS against the NCATS CANVASS Library (AID 1347355); note: nearly all actives have a fitted effect of over 65% in size; note: potency is the fitted concentration of half-maximal effect
Procedure, shortened: as §2

[18] = MCF7 Cancer Cell Toxicity qHTS against the NCATS CANVASS Library (AID 1347369)
Procedure, shortened: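 This 72 hr qHTS scored MCF7 viability by CellTiterGlo luminescence, with 500 cells/well; bortezomib titration ran as control.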

[19] = OV-KATE Cancer Cell Toxicity qHTS against the NCATS CANVASS Library (AID 1347345); note: potency is the fitted concentration of half-maximal effect
Procedure, shortened: as §1

[20] = KB-3-1 Cancer Cell Toxicity qHTS against the NCATS CANVASS Library (AID 1347366); note: nearly all actives have a fitted effect of over 75% in size; note: potency is the fitted concentration of half-maximal effect
Procedure, shortened: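 Cytotoxicity toward KB-3-1 cells (500/well, DMEM + 10% FBS) was scored by CellTiter-Glo luminescence following 72 hr exposure at 37C, with bortezomib titrated as control.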

| SMILES | Potency [1] | Potency [2] | Potency [3] | Potency [4] | Potency [5] | Potency [6] | Potency [7] | Potency [8] | Potency [9] | Potency [10] | Potency [11] | Potency [12] | Potency [13] | Potency [14] | Potency [15] | outcome [16] | Potency [17] | Potency [18] | Potency [19] | Potency [20] |
| --- | --- | --- | --- | --- | --- | --- | --- | --- | --- | --- | --- | --- | --- | --- | --- | --- | --- | --- | --- | --- |
| O=C1CCC(=O)N(O)CCCCCNC(=O)CCC(=O)N(O)CCCCCNC(=O)CCC(=O)N(O)CCCCCN1 | inactive | inactive | inactive | inactive | 4.18 µM (active) | inactive | 8.33 µM (active) | inactive | inactive | inactive | inactive | inactive | inactive | inactive | inactive | inactive | – | – | – | – |
| CO[C@@H]1[C@H](O)[C@@H](C)O[C@@H](OC[C@@H]2C(C)OC(=O)/C=C/[C@H](C)C(O[C@@H]3O[C@H](C)CC4(OC(=O)O[C@@H]4C)C3O)[C@@H](C)CC(C)C(=O)/C=C/[C@H]3OC23)[C@@H]1OC (some centres undefined) | inactive | – | inactive | inactive | 16.6 µM (active) | inactive | 16.6 µM (active) | 16.6 µM (active) | 13.2 µM (active) | 20.9 µM (active) | 18.8 µM (active) | inactive | inactive | inactive | 8.6 µM (active) | inactive | 20.9 µM (active) | inactive | – | – |
| C[C@H]1CCC2(OC1)O[C@H]1C[C@H]3[C@@H]4CC(=O)[C@]5(O)C[C@H](O)CC[C@@]5(C)[C@H]4CC[C@@]3(C)[C@H]1[C@H]2C (some centres undefined) | – | – | inactive | – | – | inactive | – | inactive | inactive | inactive | – | inactive | 24.3 µM (active) | inactive | – | – | – | inactive | inactive | inactive |
| COC(=O)[C@@]1(C)CCC[C@]2(C)c3cc(OC)ccc3CC[C@@H]12 | – | inactive | inactive | inactive | inactive | inactive | inactive | inactive | inactive | – | inactive | inactive | inactive | inactive | inactive | inactive | inactive | inactive | inactive | inactive |
| COc1cc2oc3ccccc3c(=O)c2cc1OC | inactive | inactive | inactive | – | – | inactive | – | inactive | inactive | inactive | inactive | inactive | – | inactive | – | inactive | – | inactive | inactive | inactive |
| C/C(=C\[C@H](C)C(=O)/C=C/CC1CC(=O)NC(=O)C1)[C@@H]1OC(=O)CCCC/C=C/[C@H](O)[C@@H](O)[C@@H]1C | inactive | inactive | inactive | inactive | 13.2 µM (active) | inactive | 5.9 µM (active) | 23.4 µM (active) | – | inactive | 11.8 µM (active) | inactive | 21.7 µM (active) | inactive | 19.3 µM (active) | inactive | 23.5 µM (active) | inactive | – | – |
| COc1ccc([C@@H]2c3cc4c(cc3C(=O)[C@H](C)C2C)OCO4)cc1OC (some centres undefined) | inactive | inactive | – | 16.6 µM (active) | – | inactive | inactive | 16.6 µM (active) | inactive | inactive | inactive | inactive | inactive | inactive | inactive | inactive | 18.7 µM (active) | inactive | inactive | – |
| C=C1C[C@H]2O[C@@H]3[C@@H]4[C@H](CC[C@@](C)(O)[C@@H]42)[C@H](C)COC3(C)[C@@H](OC(=O)CCCCCCC)CC1=O (some centres undefined) | 8.41 µM (active) | – | inactive | – | 23.5 µM (active) | inactive | 5.9 µM (active) | – | – | – | – | inactive | 19.3 µM (active) | 48.4 µM (active) | – | – | 14.8 µM (active) | inactive | 21.1 µM (active) | – |
| C/C(=C\[C@H](C)C(=O)C[C@H](O)CC1CC(=O)NC(=O)C1)[C@@H]1OC(=O)CCCC/C=C/[C@@H](O)C[C@@H]1C | inactive | – | inactive | inactive | 2.35 µM (active) | inactive | 2.96 µM (active) | 7.41 µM (active) | – | 14.8 µM (active) | 4.2 µM (active) | inactive | 34.3 µM (active) | 9.65 µM (active) | inactive | inactive | 9.35 µM (active) | inactive | – | 9.35 µM (active) |
| C=C[C@@](C)(O)CC[C@@H]1[C@@]2(C)CCCC(C)(C)[C@@H]2CC[C@@]1(C)O | – | inactive | inactive | – | – | – | inactive | inactive | inactive | – | inactive | inactive | inactive | – | – | inactive | – | inactive | inactive | inactive |
| COc1cc2c(cc1OC)[C@@H](c1ccc3c(c1)OCO3)C(C)[C@@H](C)C2=O (some centres undefined) | – | inactive | inactive | – | – | inactive | – | 11.7 µM (active) | inactive | inactive | inactive | inactive | inactive | inactive | 34.3 µM (active) | – | – | inactive | inactive | inactive |
